Inconclusive results are not listed. The source made the active and inactive calls. Unless noted, calls follow the shape of the dose curve; as a rule, active = well fitted curve in the direction sought with a large enough effect in the repeat runs; inconclusive = weak or mixed curves; inactive = no such curve, though single readings can be large; an effect the other way counts as inactive or inconclusive.
Assays:
[1] = biological target: Peroxisome proliferator-activated receptor delta (Homo sapiens) (UniProt Q03181); experiment: qHTS assay to identify small molecule agonists of the peroxisome proliferator-activated receptor delta (PPARd) signaling pathway (AID 743212; calls by dose curve)
Procedure, shortened: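 GeneBLAzer UAS-bla HEK293H cells carrying a PPARδ construct were exposed to compounds at 37 °C. Beta-lactamase activity was read by FRET fluorescence after 2 h at room temperature with LiveBLAzer B/G substrate.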

[2] = qHTS assay to identify small molecule antagonists of the peroxisome proliferator-activated receptor delta (PPARd) signaling pathway - cell viability counter screen (AID 743213); also: nearly all actives have a fitted effect of over 50% in size
Procedure, shortened: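 CellTiter-Glo was added to PPARd-bla HEK293H wells following 17 h compound treatment in the presence of 300 nM L165041. Luminescence was recorded after 30 min at room temperature.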

[3] = biological target: Peroxisome proliferator-activated receptor delta (Homo sapiens) (UniProt Q03181); experiment: qHTS assay to identify small molecule antagonists of the peroxisome proliferator-activated receptor delta (PPARd) signaling pathway (AID 743215; active = well fitted inhibition curve with a large enough effect in the signal ratio in the repeat runs, not every such curve was filed as active; the % refers to the signal ratio;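 also: cells stimulated with agonist L165041 at 300 nM final during compound exposure; series mostly up to about 62 µM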)
Procedure, shortened: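 PPARd UAS-bla HEK293H cells were pre-incubated 5 h at 37 C, then given test compounds in DMSO plus agonist L165041 (300 nM final). After 17 h at 37 C, beta-lactamase FRET substrate was added; fluorescence read after 2 h at room temperature.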

[4] = biological target: Bile acid receptor (Homo sapiens) (UniProt Q96RI1); experiment: qHTS assay to identify small molecule antagonists of the farnesoid-X-receptor (FXR) signaling pathway (AID 743217; active = well fitted inhibition curve with a large enough effect in the signal ratio in the repeat runs, not every such curve was filed as active; the % refers to the signal ratio)
Procedure, shortened: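 FXR-UAS-bla HEK 293T cells pre-incubated 5 h at 37 °C, then exposed to compounds with chenodeoxycholic acid (50 uM final) for 16 h at 37 °C. Beta-lactamase reporter read by LiveBLAzer B/G FRET substrate fluorescence after 2 h at room temperature.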

[5] = qHTS assay to identify small molecule agonists of the farnesoid-X-receptor (FXR) signaling pathway - cell viability counter screen (AID 743218); also: nearly all actives have a fitted effect of over 45% in size
Procedure, shortened: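 FXR-UAS-bla HEK 293T cells, plated 5 h at 37 C, were exposed to compounds for 16 h at 37 C. CellTiter-Glo was then added to the same wells as the bla readout; luminescence read after 30 min at room temperature.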

[6] = biological target: Bile acid receptor (Homo sapiens) (UniProt Q96RI1); experiment: qHTS assay to identify small molecule agonists of the farnesoid-X-receptor (FXR) signaling pathway (AID 743220; active = well fitted activation curve with a large enough effect in the signal ratio in the repeat runs, not every such curve was filed as active; the % refers to the signal ratio)
Procedure, shortened: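 Beta-lactamase reporter under UAS control in GeneBLAzer FXR HEK 293T cells (5000/well) measured with LiveBLAzer FRET substrate after 2 h at room temperature. Compound exposure lasted 16 h at 37C.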

[7] = qHTS assay to identify small molecule antagonists of the farnesoid-X-receptor (FXR) signaling pathway - cell viability counter screen (AID 743221; active = well fitted cell-killing curve with a large enough effect in the repeat runs, not every such curve was filed as active; also: nearly all actives have a fitted effect of over 50% in size; also: potency is read from the fitted curve at half-maximal effect)
Procedure, shortened: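 Cytotoxicity counter screen run in the FXR-bla reporter wells: HEK 293T cells exposed to compound with 50 uM (final) chenodeoxycholic acid for 16 h, 37 C, then viability measured by CellTiter-Glo luminescence after 30 min, room temperature.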

[8] = biological target: Vitamin D3 receptor (Homo sapiens) (UniProt P11473); experiment: qHTS assay to identify small molecule agonists of the vitamin D receptor (VDR) signaling pathway (AID 743222; calls by dose curve)
Procedure, shortened: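 VDR-bla cells were plated 4 h at 37C/5% CO2, then exposed to compounds in DMSO for 16 h. After LiveBLAzer B/G FRET substrate addition and 2 h at room temperature, beta-lactamase reporter fluorescence was read.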

[9] = biological target: Vitamin D3 receptor (Homo sapiens) (UniProt P11473); experiment: qHTS assay to identify small molecule antagonists of the vitamin D receptor (VDR) signaling pathway (AID 743223; active = well fitted inhibition curve with a large enough effect in the signal ratio in the repeat runs, not every such curve was filed as active; the % refers to the signal ratio)
Procedure, shortened: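 Antagonist mode: compound added to VDR-bla cells alongside agonist 1alpha,25-dihydroxyvitamin D3 (3 nM final), incubation 16 h at 37C. Read-out is LiveBLAzer FRET fluorescence, 2 h at room temperature.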

[10] = qHTS assay to identify small molecule agonists of the vitamin D receptor (VDR) signaling pathway - cell viability counter screen (AID 743224); also: series mostly up to about 63 µM; nearly all actives have a fitted effect of over 50% in size
Procedure, shortened: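 VDR-bla cells were preincubated 4 h at 37C/5% CO2, then exposed to compounds for 16 h. After the 2 h room-temperature bla FRET read, CellTiter-Glo was added to the same wells and luminescence read after 30 min.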

Measured: Potency

Bile acid receptor (Homo sapiens), sequence (Q96RI1 whole entry, looked up): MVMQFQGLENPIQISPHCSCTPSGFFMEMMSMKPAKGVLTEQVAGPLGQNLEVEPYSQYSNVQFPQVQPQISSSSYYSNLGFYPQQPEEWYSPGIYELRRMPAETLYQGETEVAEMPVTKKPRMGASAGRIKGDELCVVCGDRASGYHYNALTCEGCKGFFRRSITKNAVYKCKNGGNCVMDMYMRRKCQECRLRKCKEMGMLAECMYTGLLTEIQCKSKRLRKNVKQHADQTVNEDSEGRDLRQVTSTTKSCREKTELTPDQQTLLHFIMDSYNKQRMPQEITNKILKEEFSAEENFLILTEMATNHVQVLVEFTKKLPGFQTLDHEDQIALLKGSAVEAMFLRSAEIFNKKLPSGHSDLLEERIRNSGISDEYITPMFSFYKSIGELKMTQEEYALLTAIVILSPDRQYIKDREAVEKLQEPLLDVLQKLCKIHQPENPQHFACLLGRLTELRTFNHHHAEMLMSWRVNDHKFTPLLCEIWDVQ
Vitamin D3 receptor (Homo sapiens), sequence (P11473 whole entry, looked up): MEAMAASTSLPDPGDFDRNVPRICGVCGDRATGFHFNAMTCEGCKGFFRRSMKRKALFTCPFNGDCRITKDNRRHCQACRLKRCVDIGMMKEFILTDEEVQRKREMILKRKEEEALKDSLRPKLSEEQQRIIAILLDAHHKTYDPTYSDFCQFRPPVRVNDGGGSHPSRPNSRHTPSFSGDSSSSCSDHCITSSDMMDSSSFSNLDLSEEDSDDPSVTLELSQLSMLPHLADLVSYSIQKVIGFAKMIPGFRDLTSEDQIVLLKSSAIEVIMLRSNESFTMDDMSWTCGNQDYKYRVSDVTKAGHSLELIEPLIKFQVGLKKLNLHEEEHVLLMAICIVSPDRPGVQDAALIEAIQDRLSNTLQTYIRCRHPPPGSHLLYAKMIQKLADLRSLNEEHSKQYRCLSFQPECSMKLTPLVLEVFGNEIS
Peroxisome proliferator-activated receptor delta (Homo sapiens), sequence (Q03181 whole entry, looked up): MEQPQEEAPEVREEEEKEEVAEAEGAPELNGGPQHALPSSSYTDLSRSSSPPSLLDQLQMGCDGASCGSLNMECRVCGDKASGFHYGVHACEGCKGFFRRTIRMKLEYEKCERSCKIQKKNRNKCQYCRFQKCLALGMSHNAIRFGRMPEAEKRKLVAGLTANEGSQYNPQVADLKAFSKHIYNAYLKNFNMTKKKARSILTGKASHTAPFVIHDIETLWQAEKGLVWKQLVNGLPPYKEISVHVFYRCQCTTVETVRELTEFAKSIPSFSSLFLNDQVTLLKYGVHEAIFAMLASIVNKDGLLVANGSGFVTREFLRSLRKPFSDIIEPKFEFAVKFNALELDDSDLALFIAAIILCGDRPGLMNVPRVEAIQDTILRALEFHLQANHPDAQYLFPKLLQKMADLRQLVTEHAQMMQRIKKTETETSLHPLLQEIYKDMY

CCC(CO)(CO)CO
not listed: [8] | [9] | [10]
inactive: all other assays above

c1ccc2sc(SSc3nc4ccccc4s3)nc2c1
inactive: all assays above

CC(C)(O)CCc1ccccc1
not listed: [9] | [10]
inactive: all other assays above

O=C(O)CCC(=O)c1ccc(-c2ccccc2)cc1
not listed: [6]
inactive: all other assays above

CCN(Cc1cccc(S(=O)(=O)O)c1)c1ccc(C(=C2C=CC(=[N+](CC)Cc3cccc(S(=O)(=O)O)c3)C=C2)c2ccccc2S(=O)(=O)[O-])cc1
active: [7] 13.9 µM
not listed: [10]
inactive: all other assays above

COC(=O)CC(C(C)=O)C(=O)OC (stereo not drawn)
not listed: [9]
inactive: all other assays above

CC(C)(C)C(O)/C=C/c1ccc2c(c1)OCO2 (stereo not drawn)
not listed: [6] | [10]
inactive: all other assays above

CCCCCCC(O)CCOC(C)=O (stereo not drawn)
not listed: [6] | [9]
inactive: all other assays above

CSCC[C@H](NC(=O)[C@H](Cc1c[nH]c2ccccc12)NC(=O)CCNC(=O)OC(C)(C)C)C(=O)N[C@@H](CC(=O)O)C(=O)N[C@@H](Cc1ccccc1)C(N)=O
not listed: [6] | [8] | [9]
inactive: all other assays above

C1CCCCC1
not listed: [6] | [8] | [9]
inactive: all other assays above

O=C(O)CNC(=O)c1ccccc1I
not listed: [6] | [9]
inactive: all other assays above

CC(=O)C(C)=O
inactive: all assays above

Cc1ccc(NC(=O)N(C)C)cc1NC(=O)N(C)C
not listed: [10]
inactive: all other assays above

CC(C)COC(=O)c1ccc(O)cc1
not listed: [6]
inactive: all other assays above

CC(C)C(O)C(C)(C)CO (stereo not drawn)
inactive: all assays above

CC/C=C\C/C=C\C/C=C\CCCCCCCC(=O)OCC
not listed: [9] | [10]
inactive: all other assays above

CC(=O)NNC(C)=O
inactive: all assays above

CC(=O)c1ccc[nH]1
not listed: [8] | [9]
inactive: all other assays above

Cc1oc(=O)oc1COC(=O)[C@@H]1N2C(=O)[C@@H](NC(=O)[C@H](N)c3ccccc3)[C@H]2SC1(C)C
not listed: [6] | [9]
inactive: all other assays above

CC(C)(C)S
not listed: [8] | [9]
inactive: all other assays above

CCCCC(CC)COS(=O)(=O)O (stereo not drawn)
not listed: [6] | [9]
inactive: all other assays above

Cc1ccccc1S(N)(=O)=O
inactive: all assays above

COc1cc(S(=O)(=O)Nc2ccccc2)c(OC)cc1N
not listed: [9] | [10]
inactive: all other assays above

Oc1cccc2[nH]ccc12
not listed: [9] | [10]
inactive: all other assays above

CC(O)Cn1cnc2c1c(=O)n(C)c(=O)n2C (stereo not drawn)
not listed: [6]
inactive: all other assays above

ClC1=C(Cl)C1(Cl)Cl
not listed: [6]
inactive: all other assays above

CCOC(=O)C(C)O (stereo not drawn)
not listed: [5] | [9] | [10]
inactive: all other assays above

O=C(O)CCCc1c[nH]c2ccccc12
inactive: [1] | [2] | [3] | [4] | [6] | [7]

CCCCCCCCCCCCCOC(=O)CCSCCC(=O)OCCCCCCCCCCCCC
not listed: [6]
inactive: all other assays above

CC(=O)OCCC(C)CC(C)(C)C (stereo not drawn)
not listed: [5] | [10]
inactive: all other assays above

O=c1[nH]c2cc(C(F)(F)F)c(N3CCOCC3)cc2n(CP(=O)(O)O)c1=O
not listed: [6] | [8] | [9]
inactive: all other assays above

C=CC(=O)NC(C)C
not listed: [9]
inactive: all other assays above

CCC(C)(C)C(=O)O
inactive: all assays above

CC(CO)(CO)C(=O)O
inactive: all assays above

CCCCCCCCCCCCCC(=O)OCC(O)CO (stereo not drawn)
not listed: [6] | [9] | [10]
inactive: all other assays above

Cc1ccc(N(CCO)CCO)cc1
not listed: [9]
inactive: all other assays above

C=C(C)c1ccccc1
inactive: all assays above

CCCCCCCCCCCCCCCC(=O)OCC
not listed: [8] | [9]
inactive: all other assays above

CSSc1ccoc1C
inactive: [1] | [2] | [3] | [4] | [7] | [10]

O=C1OC[C@H](Cc2cccc(O)c2)[C@H]1Cc1cccc(O)c1
inactive: [1] | [2] | [3] | [5] | [7] | [8]

CC1CCCO1 (stereo not drawn)
not listed: [4] | [6] | [10]
inactive: all other assays above

Nc1ccc(NC(=O)c2ccc(N)cc2)cc1
inactive: [1] | [2] | [3] | [5] | [7]

COc1ccc(C2C(=O)c3ccccc3C2=O)cc1
not listed: [4] | [6] | [10]
inactive: all other assays above

CC(C)c1ccc(C(=O)N=C(N)N)cc1S(C)(=O)=O
not listed: [4] | [6]
inactive: all other assays above

CCOC(=O)Oc1ccc(CCNC(=O)[C@H](CCSC)NC(C)=O)cc1OC(=O)OCC
inactive: [1] | [2] | [3] | [5] | [7]

CCCCCc1ccco1
not listed: [4] | [9] | [10]
inactive: all other assays above

CC(C)c1ccc(C#N)cc1
not listed: [4] | [6]
inactive: all other assays above

O=C(O)CN1C(=O)c2cccc3cccc(c23)C1=O
not listed: [4] | [6]
inactive: all other assays above

C=Cc1ccc(OC(C)=O)cc1
not listed: [4] | [6]
inactive: all other assays above

COC(=O)c1sccc1S(N)(=O)=O
not listed: [5]
inactive: all other assays above

Cc1cc([N+](=O)[O-])ccc1N
not listed: [5] | [6] | [10]
inactive: all other assays above

CCc1ccc(C)cc1
not listed: [5] | [6]
inactive: all other assays above

C/C(C=O)=C\c1ccccc1
not listed: [4] | [6]
inactive: all other assays above

Cc1cccc(C)c1NC(=O)c1cc(S(N)(=O)=O)c(Cl)cc1O
not listed: [5] | [6]
inactive: all other assays above

C1=CCC2CC=CC2C1 (stereo not drawn)
not listed: [5] | [6] | [10]
inactive: all other assays above

CC1=C2[C@@H]([C@H](C)CC[C@H]2/C=C(\C)C(=O)O)[C@H](O)C1
inactive: [1] | [2] | [3] | [4] | [7]

CCC(=O)OCc1ccc(OC)cc1
not listed: [5]
inactive: all other assays above

Reference: PubChem BioAssay (Tox21)
